Bioassay records (PubChem)
HP1b binding inh – HTS for Inhibitors of HP1-beta Chromodomain Interactions with Methylated Histone Tails | Chromobox protein homolog 1 (Homo sapiens), P83916 | AlphaScreen HP1-beta / biotin-H3K9me3 peptide binding | Potency, µM (highest dose often 114 µM), inactives show at the highest dose activity change, negative = inhibition, hits mostly inhibitors | 0.56% of 390,000 active | AID 540317, 2011; note: nearly all actives have a fitted effect of over 70% in size
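HP1-beta protein (50 nM final) preincubated 30 min at room temperature with biotinylated H3(1-18)K9me3 peptide (50 nM) in PBS pH 7.4, 0.01% Tween-20, then compound added for 30 min. AlphaScreen streptavidin donor/nickel chelate acceptor beads (10 ug/mL final), 30 min dark, luminescence read.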
JMJD2A Tudor inh – qHTS Assay for Inhibitors of JMJD2A-Tudor Domain; Lysine-specific demethylase 4A (Homo sapiens), O75164; AlphaScreen JMJD2A-Tudor / H3K4me3 peptide binding; Potency, µM (series often up to 114 µM), for inactives: top-dose activity change, negative = inhibition, actives largely listed as inhibitors; 4.4% of 390,000 active; AID 504339, 2011; note: % is set by controls: 0 for no effect and ±100 for the full control effect; nearly all actives have a fitted effect of over 50% in size
BAZ2B inh – qHTS Assay for Inhibitors of BAZ2B | Bromodomain adjacent to zinc finger domain protein 2B (Homo sapiens), Q9UIF8 | AlphaScreen BAZ2B-H3K14Ac peptide displacement | Potency, µM (top dose mostly 114 µM), for the others: top-dose activity change, negative = inhibition, actives largely listed as inhibitors | 4.4% of 360,000 active; note: % is set by controls: 0 for no effect and ±100 for the full control effect; nearly all actives have a fitted effect of over 60% in size
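Protein-peptide AlphaScreen: BAZ2B 50 nM, b-H3K14Ac 50 nM, 1x PBS pH 7.4 + 0.01% Tween-20. Preincubation 30 min RT; cpd 30 min RT (top 110 uM); beads 20 min RT, light-protected.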
L3MBTL1 inh – qHTS Assay for the Inhibitors of L3MBTL1. Potency, µM (titrated, usually from 57.1 µM), for the others: at the top dose activity, negative = inhibition, most hits filed as inhibitors. Lethal(3)malignant brain tumor-like protein 1 (Homo sapiens), Q9Y468. AlphaScreen L3MBTL1–H3K9me1 peptide binding. 0.66% of 230,000 active; note: % is set by controls: 0 for no effect and ±100 for the full control effect; nearly all actives have a fitted effect of over 60% in size
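AlphaScreen assay: L3MBTL1 (50 nM final) was preincubated 30 min at room temperature with biotinylated H3(1-15)K9me1 peptide (75 nM final), then 30 min with library compounds; streptavidin donor and nickel chelate acceptor beads (10 ug/mL final) added, 30 min dark.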
G9a inh – qHTS Assay for Inhibitors of Histone Lysine Methyltransferase G9a. Histone-lysine N-methyltransferase EHMT2 (Homo sapiens), Q96KQ7. G9a H3K9 monomethylation, AlphaScreen, 2 h. Potency, µM (doses to about 102 µM), for inactives: at the top dose activity, negative = inhibition, most hits filed as inhibitors. 8.8% of 350,000 active; note: % is set by controls: 0 for no effect and ±100 for the full control effect; nearly all actives have a fitted effect of over 75% in size
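AlphaScreen detection with an anti-monomethyl H3K9 antibody quantified product after a 2 h room-temperature reaction containing 500 nM biotinylated H3K9 peptide, 20 µM SAM and 20 nM enzyme, which had been preincubated 15 min with compound.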
GLS inhibitor – qHTS for Inhibitors of Glutaminase (GLS). 0.21% of 410,000 active. GLS enzymatic activity, qHTS titration. Glutaminase kidney isoform, mitochondrial (Homo sapiens), O94925. AID 624170, 2012. Potency, µM (doses to about 45.5 µM), for inactives: top-dose activity change, negative = inhibition, most hits filed as inhibitors; note: % is set by controls: 0 for no effect and ±100 for the full control effect
Target sequence (O94925 whole entry, looked up, canonical isoform): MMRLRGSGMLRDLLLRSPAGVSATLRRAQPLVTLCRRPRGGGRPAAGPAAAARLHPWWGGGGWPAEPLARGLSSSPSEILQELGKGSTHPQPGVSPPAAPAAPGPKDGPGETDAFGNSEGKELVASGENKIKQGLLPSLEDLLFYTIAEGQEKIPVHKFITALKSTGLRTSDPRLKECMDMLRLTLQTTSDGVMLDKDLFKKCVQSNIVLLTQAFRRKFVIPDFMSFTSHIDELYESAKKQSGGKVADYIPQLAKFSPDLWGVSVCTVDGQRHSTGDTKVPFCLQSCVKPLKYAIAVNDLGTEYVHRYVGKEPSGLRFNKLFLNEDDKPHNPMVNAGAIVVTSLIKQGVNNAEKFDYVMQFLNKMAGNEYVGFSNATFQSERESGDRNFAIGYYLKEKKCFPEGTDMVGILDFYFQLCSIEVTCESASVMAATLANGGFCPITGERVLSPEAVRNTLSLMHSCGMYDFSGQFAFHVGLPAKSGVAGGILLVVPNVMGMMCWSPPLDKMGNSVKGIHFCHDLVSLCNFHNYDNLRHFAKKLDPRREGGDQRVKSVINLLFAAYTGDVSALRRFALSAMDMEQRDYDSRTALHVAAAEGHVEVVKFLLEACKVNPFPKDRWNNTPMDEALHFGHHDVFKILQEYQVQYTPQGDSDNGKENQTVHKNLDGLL
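Assay buffer: 45 mM KH2PO4 pH 8.2, 0.02% Tween-20. hKGA acts on L-glutamine (1 mM solution added); product glutamate is reported by an oxidase/peroxidase Amplex Red coupling, with fluorescence taken at baseline and 30 min.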
Numbers without * were called inactive; ? = inconclusive; · = no result given; [ ] = remark or other dose. Sampled rows, rich in hits. Any-hit rate of the full collection: about 10%. Calls come from the whole dose curve; as a rule, active = well fitted curve in the direction sought with a large enough effect; inconclusive = small, poorly fitted or top-dose-only effect, or another doubt; inactive = no such curve, though single readings can be large; an effect the other way counts as inactive or inconclusive. Potency is the fitted concentration of half-maximal effect.

SMILES | HP1b binding inh | JMJD2A Tudor inh | BAZ2B inh | L3MBTL1 inh | G9a inh | GLS inhibitor
Cc1ccc2oc(-c3ccc(C)c(NC(=O)c4ccc(-c5ccccc5[N+](=O)[O-])o4)c3)nc2c1 | 18% | -22% | -12% | · | 7%[59 µM] | -3%
CN(C)c1ncc2nc(CCc3ccccc3)c(=O)n(Cc3ccc(F)cc3)c2n1 | · | · | · | · | -3%[12.7 µM] | ·
Cc1ccc(NC(=O)CCc2c(C)nc3ncnn3c2C)cc1Cl | 30% | -4% | -2% | · | -6%[59 µM] | -5%
O=C(c1ccc2c(=O)n(CC3CCCO3)c(=S)[nH]c2c1)N1CCN(c2ccccc2)CC1 (stereo not given) | 22% | -23% | 4% | -4% | -3% | 25%
COC(=O)c1ccc(COc2ccc(/C=N/NC(N)=S)cc2)o1 | 23% | -10% | -28% | -8% | 50µM* | 14%
O=C1C(c2ccccc2)CN1Cc1ccccc1 (stereo not given) | · | · | · | · | · | -4%
CCc1ccc(NC(=O)CSc2nc3c(c(=O)[nH]2)CN(Cc2ccc(C)cc2)CC3)cc1 | 60% | -6% | -24% | · | -3%[59 µM] | -3%
O=[N+]([O-])c1ccc2c(c1)C(=Nc1ccccc1)c1ccccc1-2 | ? | 32µM* | · | · | · | -9%
Cc1ccc2nc(-c3ccncc3)c(Nc3ccccc3C)n2c1 | 20% | -17% | -11% | · | 10%[59 µM] | 22%
C=CCOc1cccc(C2C(C(=O)c3ccco3)=C(O)C(=O)N2Cc2cccnc2)c1 (stereo not given) | 33% | -30% | 9% | · | 32µM* | -12%
C/C(CC(=O)Nc1ccccc1C(F)(F)F)=N\NC(=O)c1cnccn1 | 56% | -23% | · | · | · | 4%
Cc1nc2c3ccccc3nc(NNC(=O)CCC(=O)N3CCN(c4cc(Cl)ccc4C)CC3)n2n1 | 40% | -15% | -12% | · | 1%[59 µM] | 6%
COc1ccc(NC(=O)c2cc(S(=O)(=O)NCCC3=CCCCC3)ccc2F)cc1 | 42% | -11% | -2% | · | -1%[59 µM] | -1%
C/C(=N\NC(=S)Nc1ccc(F)cc1)c1ccc2c(c1)OCCO2 | ? | 32µM* | 35µM* | ? | ? | 23%
O=C(Nc1cccc(Cl)c1)Nc1cccc(Cl)c1 | 40% | 18% | 12% | 8% | 17%[59 µM] | 5%
Cc1ccc(N=N/C(=C\O)C(=O)c2ccncc2)cc1 | -30% | ? | 45µM* | · | ? | 57%
COc1cccc(-c2nc(SCC(=O)NCC3CCCO3)c(-c3ccc(Cl)cc3)[nH]2)c1 (stereo not given) | 0% | -16% | -9% | · | -28%[59 µM] | -2%
O=C(Nc1ccc(Cl)cc1)C1CCN(c2nc3ccccc3n3cccc23)CC1 | 20% | -25% | ? | · | -39%[59 µM] | -14%
O=C(CSC(=S)N1CCOCC1)Nc1nc(=O)c2ccccc2s1 | · | · | -2% | 2% | 4µM* | ·
Nn1c(SC/C=C/c2ccccc2)nnc1-c1ccccn1 | 31% | 20µM* | 11µM* | ? | 28µM* | 6%
CCOCCn1c(SC)nc2c1c(=O)[nH]c(=O)n2C | ? | 89µM* | 13% | 1% | ? | 0%
CCOC(=O)/C=C/C(=O)Nc1ccc(S(=O)(=O)Nc2cc(C)on2)cc1 | 7% | -6% | -19% | · | 50µM* | 8%
COc1ccc(CN=C2NN=C(c3ccccc3)CS2)cc1 | -5% | ? | · | · | 35µM* | -1%
COc1ccccc1CCn1c(=O)c(-c2cccc(Cl)c2)nc2cncnc21 | · | · | · | · | 2%[0.501 µM] | ·
CCc1c(-c2n[nH]c(=S)n2Cc2ccccc2)csc1C | 4% | ? | -35% | -9% | 2µM* | 0%
SMILES | HP1b binding inh | JMJD2A Tudor inh | BAZ2B inh | L3MBTL1 inh | G9a inh | GLS inhibitor
O=C(COc1cccc(Cl)c1)Nc1ccc(N2CCOCC2)cc1 | 13% | -29% | 3% | · | 79µM* | 33%
CCOC(=O)c1ccc(NC(=O)Cc2ccc(-n3c(CC)nc4cccnc43)cc2)cc1 | 21% | -10% | -17% | · | -8%[59 µM] | 5%
COc1cc(F)c(S(=O)(=O)N2CCN(S(=O)(=O)c3ccco3)CC2)c(F)c1 | · | -20% | · | · | · | ·
O=c1[nH]c(CN2CCN(c3ccc(O)cc3)CC2)nc2scc(-c3ccc(Cl)cc3)c12 | ? | 45µM* | ? | ? | 3.2µM* | -4%
Cc1cc(O)c(C(C)C)cc1NC(=O)Nc1cc(Cl)ccc1Cl | ? | 45µM* | · | · | · | 2%
COc1ccccc1/C=N/N1CCN(c2ccc(Cl)cc2)CC1 | 20% | 40µM* | 50µM* | 8%[2.29 µM] | 5%[0.501 µM] | 5%
CCC(/C=C1\Sc2ccc(OC)cc2N1CC)=C\c1sc2ccc(OC)cc2[n+]1CCCS(=O)(=O)[O-] | -21% | ? | 22µM* | · | 20µM* | 6%
O=C(CNCc1ccco1)Nc1ccccc1-n1cccc1 | -9% | ? | ? | 11% | 13µM* | -4%
Nc1sc(-c2ccccc2)cc1C(=O)N/N=C/c1ccc(Cl)cc1 | 15% | -28% | -21% | -14% | -10%[59 µM] | 7%
COc1ccc(CC2=CC(=O)c3ccccc3C2=O)cc1 | 13µM* | 25µM* | 14µM* | ? | · | 6%
COc1cc(CC2C(=O)Nc3ccccc32)cc(C)c1O (stereo not given) | 16% | -10% | -12% | · | 35µM* | -2%
O=C(O)C(=O)/C(=C\c1ccsc1)c1ccc2ccccc2n1 | 5% | 89µM* | -6% | · | ? | 15%
CCN(CC)c1cc2c(cc1F)c(=O)c(S(=O)(=O)c1ccc(OC)cc1)cn2Cc1ccccc1 | 25% | -2% | 1% | · | -13%[59 µM] | -3%
CSc1nc(=NC(C)=O)ss1 | ? | 32µM* | ? | 3%[11.4 µM] | ? | -2%
